Inconclusive results are not listed. Where a call stands in place of a potency, no number is given. Active and inactive are the calls of the source. The call rests on the fitted dose curve; in most records, active means well fitted curve in the direction sought with a large enough effect; inconclusive means small, poorly fitted or top-dose-only effect, or another doubt; inactive means no such curve, though single readings can be large; an effect the other way counts as inactive or inconclusive.
Assays:
[1] = molecular target: Glutathione peroxidase 1 (Homo sapiens) (UniProt P07203); assay: Primary qHTS Assay for Inhibitors of Recombinant Selenoprotein Glutathione Peroxidase 1 (GPX1) (AID 1845191); details: recombinant GPX1, GR-coupled NADPH fluorescence, 15 min; series mostly up to 48.8 µM; further: nearly all actives have a fitted effect of over 65% in size
Chain of Glutathione peroxidase 1 (Homo sapiens) (P07203 whole entry, looked up): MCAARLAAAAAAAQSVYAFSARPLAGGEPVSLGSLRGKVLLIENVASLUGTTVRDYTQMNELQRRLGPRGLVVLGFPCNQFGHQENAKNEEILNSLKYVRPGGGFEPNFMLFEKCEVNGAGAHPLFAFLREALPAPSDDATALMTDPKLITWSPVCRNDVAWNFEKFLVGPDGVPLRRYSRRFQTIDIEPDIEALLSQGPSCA
Method in brief: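 GPX1 10 nM, GR 100 nM, GSH 1 mM, NADPH 0.5 mM, CHP 0.5 mM (final). 30-min cpd preincubation, RT. Ex340/Em450 read t=0, t=15 min.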

[2] = molecular target: Phospholipid hydroperoxide glutathione peroxidase GPX4 (Homo sapiens) (UniProt P36969); assay: Primary qHTS Assay for Inhibitors of Recombinant Selenoprotein Glutathione Peroxidase 4 (GPX4) (AID 1845192); details: recombinant GPX4, GR-coupled NADPH fluorescence, 15 min; series mostly up to 50 µM; further: nearly all actives have a fitted effect of over 65% in size
Chain of Phospholipid hydroperoxide glutathione peroxidase GPX4 (Homo sapiens) (P36969 whole entry, looked up): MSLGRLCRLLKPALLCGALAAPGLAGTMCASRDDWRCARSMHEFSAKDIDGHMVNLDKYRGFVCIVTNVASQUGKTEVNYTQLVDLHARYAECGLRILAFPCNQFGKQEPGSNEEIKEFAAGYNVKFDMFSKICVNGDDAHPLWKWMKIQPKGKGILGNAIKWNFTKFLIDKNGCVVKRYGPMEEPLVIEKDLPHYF
Method in brief: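 qHTS, GR-coupled: GPX4 200 nM + cpd 30 min RT → GSH 1 mM, NADPH 0.5 mM, GR 100 nM → CHP 0.5 mM start; fluor 340/450 at t0 and t15 min; no-enzyme wells as control.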

[3] = molecular target: Luciferin 4-monooxygenase (Photinus pyralis) (UniProt P08659); assay: Primary firefly luciferase (FLuc) qHTS assay for identification of artifact compounds. (AID 1845220); details: purified firefly luciferase, luminescence, 5 min; series mostly up to 54.1 µM; further: nearly all actives have a fitted effect of over 60% in size
Method in brief: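 qHTS, 15 min compound preincubation with substrate (10 uM luciferin, 10 uM ATP) at RT, then 10 nM FLuc; 5 min; luminescence; % inhibition vs no-enzyme/DMSO controls, 4-parameter Hill fit.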

[4] = Primary fluorescence-based thiol-reactive (MSTI) qHTS assay for identification of artifact compounds. (AID 1845221); details: MSTI thiol-reactivity probe, 1 h; series mostly up to 53.8 µM;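 further: thiol-reactive compounds lower the probe fluorescence signal; nearly all actives have a fitted effect of over 65% in size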
Method in brief: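 Probe: MSTI 4 uM, PBS pH 7.4, 2% DMSO. Incubation 1 h, RT, light-protected. Readout fluorescence 525/598 nm.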

[5] = Primary redox qHTS assay for identification of artifact compounds. (AID 1845223); details: Amplex Red/HRP redox cycling with DTT, fluorescence; series mostly up to 53.8 µM
Method in brief: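 Redox-cycling detection via DTT (250 uM final) oxidation coupled to Amplex Red (25 uM)/HRP (250 mU/mL) in HBSS. 15 min preincubation plus 30 min after DTT, room temperature. Ex/Em 525/598 nm; 4-parameter Hill fit against DMSO and 10 uM DA3003.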

[6] = Quantitative High-Throughput drug screen in 47 multiple myeloma cell lines against the NCATS MIPE library collection: FR4_PLB cell viability assay (AID 1918924; further: nearly all actives have a fitted effect of over 35% in size; further: potency means the concentration at half of the fitted maximal effect); details: FR4_PLB myeloma cells viability, CellTiter-Glo ATP, 48 h; series mostly up to 45.8 µM
Method in brief: (§1)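 qHTS of the MIPE 4.0 collection: 500 myeloma cells/well, 48 h drug exposure at 37C in 5% CO2, then CellTiter-Glo for 5 min at room temperature before luminescence reading.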

[7] = Quantitative High-Throughput drug screen in 47 multiple myeloma cell lines against the NCATS MIPE library collection: Delta47_JCRB cell viability assay (AID 1918925; further: nearly all actives have a fitted effect of over 45% in size; further: potency means the concentration at half of the fitted maximal effect); details: Delta47 myeloma viability, CellTiter-Glo ATP, 48 h; series mostly up to 45.8 µM
Method in brief: (§2)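 Approved and investigational drugs from MIPE 4.0 were added by pin tool to 500 cells per well. After 48 hours at 37C, ATP-based CellTiter-Glo luminescence indicated remaining viability.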

[8] = Quantitative High-Throughput drug screen in 47 multiple myeloma cell lines against the NCATS MIPE library collection: EJM_DSMZ cell viability assay (AID 1918926; further: nearly all actives have a fitted effect of over 30% in size; further: potency means the concentration at half of the fitted maximal effect); details: EJM myeloma cell viability, CellTiter-Glo ATP, 48 h; series mostly up to 45.8 µM
Method in brief: as §2

[9] = Quantitative High-Throughput drug screen in 47 multiple myeloma cell lines against the NCATS MIPE library collection: AMO1_DSMZ cell viability assay (AID 1918927; further: nearly all actives have a fitted effect of over 30% in size; further: potency means the concentration at half of the fitted maximal effect); details: AMO1 myeloma cells viability, CellTiter-Glo ATP luminescence, 48 h; series mostly up to 45.8 µM
Method in brief: as §2

[10] = Quantitative High-Throughput drug screen in 47 multiple myeloma cell lines against the NCATS MIPE library collection: ARD_JJKsccE7 cell viability assay (AID 1918929; further: potency means the concentration at half of the fitted maximal effect); details: ARD myeloma cell line viability, CellTiter-Glo, 48 h; series mostly up to 45.8 µM
Method in brief: as §2

[11] = Quantitative High-Throughput drug screen in 47 multiple myeloma cell lines against the NCATS MIPE library collection: Karpas620_DSMZ cell viability assay (AID 1918959); details: Karpas620 myeloma viability, CellTiter-Glo ATP luminescence, 48 h; series mostly up to 45.8 µM; further: nearly all actives have a fitted effect of over 30% in size; further: potency means the concentration at half of the fitted maximal effect
Method in brief: as §1

[12] = Quantitative High-Throughput drug screen in 47 multiple myeloma cell lines against the NCATS MIPE library collection: ARP1_JJKsccF8 cell viability assay (AID 1918928; further: nearly all actives have a fitted effect of over 40% in size; further: potency means the concentration at half of the fitted maximal effect); details: ARP1 myeloma cells viability, CellTiter-Glo ATP, 48 h; series mostly up to 45.8 µM
Method in brief: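 500 cells/well; MIPE 4.0 library pinned in; 48 h, 37 °C, 5% CO2; CellTiter-Glo ATP luminescence. Controls: DMSO = 100% viability, medium only = 0%.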

SMILES	Potency [1]	Potency [2]	outcome [3]	Potency [4]	outcome [5]	Potency [6]	Potency [7]	Potency [8]	Potency [9]	Potency [10]	Potency [11]	Potency [12]
CCCCCCCCCCCCCCCC[N+](C)(C)C	inactive	inactive										
Cc1ccccc1-n1c(Cn2ncc3c(N)ncnc32)nc2cccc(C)c2c1=O	inactive	inactive	inactive	inactive	inactive	4.69 µM (active)	0.209 µM (active)	16.6 µM (active)	0.148 µM (active)	0.118 µM (active)	0.0372 µM (active)	
O=c1[nH]c2ccc(Cl)cc2c(N[C@@H]2CN3CCC2CC3)c1-c1nc2ccccc2[nH]1	inactive	inactive	inactive	inactive	inactive	0.0743 µM (active)	0.0935 µM (active)	0.418 µM (active)	0.0743 µM (active)	0.935 µM (active)	5.9 µM (active)	2.64 µM (active)
O=C(Oc1ccc([N+](=O)[O-])cc1)N1CCN(Cc2cccc(Oc3ccccc3)c2)CC1	inactive	inactive	inactive		inactive	inactive		inactive				inactive
CCCC[N+]1(C)[C@H]2CC(OC(=O)[C@H](CO)c3ccccc3)C[C@H]1[C@H]1O[C@H]12 (stereo partly specified)	inactive	inactive				inactive	inactive			inactive	inactive	
CC(C)N(CCNC(=O)CN1CCCC1=O)C(C)C	inactive	inactive	inactive	inactive	inactive	inactive	inactive	inactive	inactive	inactive	inactive	
C/C=C(/C)C(=O)O[C@H]1C(C)=C2[C@H]([C@@H]1OC(=O)CCCCCCC)[C@@](C)(OC(C)=O)C[C@H](OC(=O)CCC)[C@@]1(O)[C@H]2OC(=O)[C@@]1(C)O	inactive	inactive	inactive	inactive	inactive							
CCOC(=O)c1c(C(C#N)=CN)c2ccc(Cl)c(Cl)c2n1C	inactive	inactive				inactive	inactive	inactive			inactive	inactive
Cc1ccccc1-n1c(Cn2cnc3c(N)ncnc32)nc2cccc(C)c2c1=O	inactive	inactive	inactive	inactive	inactive	6.62 µM (active)	0.105 µM (active)	4.18 µM (active)			4.18 µM (active)	
CCN1CCN(C(=O)Cc2ccc(Nc3ncc(F)c(Nc4ccc(C(=O)Nc5ccccc5Cl)cc4)n3)cc2)CC1	inactive	inactive	inactive	inactive	inactive	3.72 µM (active)	1.32 µM (active)	8.33 µM (active)		0.743 µM (active)	1.87 µM (active)	3.72 µM (active)
CCNC(=O)CC1N=C(c2ccc(Cl)cc2)c2cc(OC)ccc2-n2c(C)nnc21 (stereo unspecified)	inactive	inactive	inactive	inactive	inactive		6.62 µM (active)		10.5 µM (active)	13.2 µM (active)		
COc1ccc(N(C(=O)Oc2c(C)cccc2C)c2ccnc(Nc3ccc(N4CCN(C)CC4)cc3)n2)c(OC)c1	inactive	inactive	inactive		inactive	2.64 µM (active)	4.18 µM (active)	0.743 µM (active)		7.43 µM (active)	2.64 µM (active)	
C[C@]12CC[C@H]3[C@@H](CCC4=CC(=O)CC[C@@]43C)[C@H]1CC[C@H]2OC(=O)CCC1CCCC1	inactive	inactive				inactive	inactive	16.6 µM (active)			inactive	
O=C(O)Cc1cnc[nH]1	inactive	inactive										
O=c1cccc2n1CC1CNC[C@H]2C1	inactive	inactive				inactive		inactive			13.2 µM (active)	
C[C@](O)(COc1ccc(C#N)cc1)C(=O)Nc1ccc(C#N)c(C(F)(F)F)c1	inactive	inactive				inactive						inactive
CC(C)[C@]12O[C@@H]1[C@@H]1O[C@]13[C@]1(O[C@H]1C[C@@H]1C4=C(CC[C@@]13C)C(=O)OC4)[C@H]2O						inactive	inactive	inactive	inactive	inactive	inactive	inactive
CC(C)(C)c1cc(C=C(C#N)C#N)cc(Br)c1O	inactive					26.4 µM (active)	16.6 µM (active)	23.5 µM (active)	26.4 µM (active)			26.4 µM (active)
CC(C)[C@H]1C(=O)N[C@H](CO)Cc2c[nH]c3cccc(c23)N1C	inactive	inactive					inactive	inactive			inactive	inactive
CC(=Cc1csc(C)n1)[C@@H]1C[C@H]2O[C@@H]2CCC[C@H](C)[C@@H](O)[C@@H](C)C(=O)C(C)(C)[C@@H](O)CC(=O)O1						inactive	inactive	inactive	0.001 µM (active)	0.001 µM (active)		inactive
CN(C)[C@@H]1C(=O)C(C(N)=O)=C(O)[C@@]2(O)C(=O)C3=C(O)c4c(O)cccc4[C@@](C)(O)[C@H]3[C@H](O)[C@@H]12	inactive	inactive				inactive		inactive		inactive		
CN1[C@H]2CC(O)C[C@H]1[C@H]1O[C@H]12 (stereo partly specified)						26.4 µM (active)	9.35 µM (active)	20.9 µM (active)	inactive	inactive	inactive	
CC(=O)OCC1=C(C(=O)O)N2C(=O)[C@@H](N)[C@@H]2SC1						inactive	inactive	inactive			10.5 µM (active)	inactive
CC(=Cc1csc(C)n1)[C@@H]1C[C@H]2O[C@]2(C)CCC[C@H](C)[C@@H](O)[C@@H](C)C(=O)C(C)(C)[C@@H](O)CC(=O)O1						inactive	inactive	inactive		inactive		inactive
